Experimental data published in PubChem BioAssay AID624387 (National Center for Advancing Translational Sciences (NCATS), 2012).
The source made the active and inactive calls. The call rests on the fitted dose curve; in most records, active means well fitted curve in the direction sought with a large enough effect; inactive means no such curve, though single readings can be large or run the other way.

Biological target: Pyruvate kinase PKM (Homo sapiens) (UniProt P14618)
Assay: qHTS for Activators of Human Muscle Isoform 2 Pyruvate Kinase: Extended Characterization using M1 for Probe 2
Settings: purified hPK-M1, Kinase-Glo ATP luminescence, 1 h; series mostly up to 57.7 µM
Experimental: Human pyruvate kinase muscle isoform 1 (hPK-M1) enzyme was supplied as a highly purified (>95% pure) preparation from Harvard Medical School and assayed for its ability to generate ATP from ADP using phosphoenolpyruvate (PEP) as a substrate. ATP generation was detected in a coupled reaction by luciferase-mediated luminescence, an ATP-dependent process. Pyruvate kinase substrates, PEP and ADP, were present in the assay at Km and approximately 10-fold below Km respectively. The enzyme was assayed at an intermediate level of activity to screen for both inhibitors and activators. NIH Chemical Genomics Center [NCGC] NIH Molecular Libraries Probe Centers Network [MLPCN] MLPCN Grant: MH085679 Assay Submitter (PI): Matthew G. Vander Heiden, Harvard Medical School
Three uL of substrate mix (at r.t.) in assay buffer (50 mM Imidazole pH7.2, 50 mM KCl, 7 mM MgCl2, 0.01% Tween 20, 0.05% BSA) was dispensed into white solid bottom 1,536 well microtiter plates so that the final concentrations of substrates in the assay were 0.1 mM ADP and 0.5 mM PEP. 23 nL of compound were delivered by a pin tool and 1 uL of enzyme mix (final concentration of 1 nM) in assay buffer (4 degree Celsius) was added. Plates were incubated at room temperature for 1 hour. Two uL of detection mix (Kinase-Glo, Promega; at 4 degree Celsius protected from light) was added and luminescence read by a ViewLux (Perkin Elmer) at 1 second exposure/plate. Data were normalized to the uninhibited (row 31). Additionally, a no enzyme and 5-fold enzyme control was dispensed in row 32, split equally between the two conditions.

Chain of Pyruvate kinase PKM (Homo sapiens) (P14618 whole entry, looked up, canonical isoform): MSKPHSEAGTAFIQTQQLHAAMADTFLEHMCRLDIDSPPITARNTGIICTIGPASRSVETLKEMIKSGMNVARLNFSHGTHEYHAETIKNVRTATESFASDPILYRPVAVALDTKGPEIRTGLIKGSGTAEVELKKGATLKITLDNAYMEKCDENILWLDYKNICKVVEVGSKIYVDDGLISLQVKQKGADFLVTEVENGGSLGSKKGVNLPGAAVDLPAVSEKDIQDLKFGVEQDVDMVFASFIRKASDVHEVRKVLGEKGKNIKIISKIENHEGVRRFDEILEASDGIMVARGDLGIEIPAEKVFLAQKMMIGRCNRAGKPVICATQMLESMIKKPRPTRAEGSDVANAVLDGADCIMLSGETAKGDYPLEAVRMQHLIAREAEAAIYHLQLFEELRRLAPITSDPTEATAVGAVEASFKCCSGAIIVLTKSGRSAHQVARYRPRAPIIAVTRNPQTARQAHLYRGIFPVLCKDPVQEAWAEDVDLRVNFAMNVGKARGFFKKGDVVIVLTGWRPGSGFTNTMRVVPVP

outcome, inactive:
O=S(=O)(c1ccc2c(c1)OCCO2)N1CCN(S(=O)(=O)c2c(F)cccc2F)CC1
Cc1ccc(NS(=O)(=O)c2ccc3c(c2)CCC(=O)N3)cc1C
Nc1cccc(S(=O)(=O)N2CCCN(S(=O)(=O)c3ccc4c(c3)OCCO4)CC2)c1
COc1cccc(Cn2ncc3c4sc(S(C)=O)cc4n(C)c3c2=O)c1 (stereo not given)
Cn1c2cc(S(C)=O)sc2c2cnn(Cc3cccc(N)c3)c(=O)c21 (stereo not given)
